Measurements reported in the supplement of paper PMC4466140.

How the values were obtained:
Assay in all cases: SPOT peptide array binding signal intensity (averaged, normalized) (arbitrary units (background-subtracted, floor 0; scale differs between SH3 domains)); higher = stronger binding of the SH3 domain to the peptide
[1] = target: AgAbp1
How it was run: (§1)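 Binding signal is given in arbitrary units that differ between domains and is the normalized, background-subtracted spot intensity averaged across replicates. Each GST-SH3 fusion from one of four yeast species was made in E. coli BL21(DE3), purified on glutathione Sepharose and incubated at 10 μg/ml overnight at 4°C on cellulose-bound synthetic 15-mer peptides in which cysteines were replaced by serines. Detection used anti-GST antibody, an HRP anti-mouse secondary and luminol, followed by imaging and Genespotter quantification.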

[2] = target: AgBbc1
How it was run: as §1

[3] = target: AgBem1-D1
How it was run: as §1

[4] = target: AgBzz1-D1
How it was run: as §1

[5] = target: AgBzz1-D2
How it was run: as §1

[6] = target: AgCyk3
How it was run: as §1

[7] = target: AgFus1
How it was run: as §1

[8] = target: AgHof1
How it was run: as §1

[9] = target: AgHse1
How it was run: as §1

[10] = target: AgLsb1
How it was run: as §1

[11] = target: AgLsb4
How it was run: as §1

[12] = target: AgMyo5
How it was run: as §1

[13] = target: AgNbp2
How it was run: as §1

[14] = target: AgRvs167
How it was run: as §1

[15] = target: AgSho1
How it was run: as §1

[16] = target: AgSla1-D1-D2
How it was run: as §1

[17] = target: AgSla1-D3
How it was run: as §1

[18] = target: CaAbp1-D1
How it was run: as §1

[19] = target: CaAbp1-D2
How it was run: as §1

[20] = target: CaBbc1
How it was run: as §1

[21] = target: CaBem1-D1
How it was run: as §1

[22] = target: CaBzz1-D1
How it was run: as §1

[23] = target: CaBzz1-D2
How it was run: as §1

[24] = target: CaCyk3
How it was run: as §1

[25] = target: CaFus1
How it was run: as §1

[26] = target: CaHof1
How it was run: as §1

[27] = target: CaHse1
How it was run: as §1

[28] = target: CaLsb1
How it was run: as §1

[29] = target: CaLsb4
How it was run: as §1

[30] = target: CaMyo5
How it was run: as §1

[31] = target: CaNbp2
How it was run: as §1

[32] = target: CaRvs167
How it was run: as §1

[33] = target: CaRvs167-3
How it was run: as §1

[34] = target: CaSho1
How it was run: as §1

[35] = target: CaSla1-D1-D2
How it was run: as §1

[36] = target: CaSla1-D3
How it was run: as §1

[37] = target: ScAbp1
How it was run: as §1

[38] = target: ScBbc1
How it was run: as §1

[39] = target: ScBem1-D1
How it was run: as §1

[40] = target: ScBzz1-D1
How it was run: as §1

[41] = target: ScBzz1-D2
How it was run: as §1

[42] = target: ScCyk3
How it was run: as §1

[43] = target: ScFus1
How it was run: as §1

[44] = target: ScHof1
How it was run: as §1

[45] = target: ScHse1
How it was run: as §1

[46] = target: ScLsb1
How it was run: as §1

[47] = target: ScLsb2
How it was run: as §1

[48] = target: ScLsb3
How it was run: as §1

[49] = target: ScLsb4
How it was run: as §1

[50] = target: ScMyo3
How it was run: as §1

[51] = target: ScMyo5
How it was run: as §1

[52] = target: ScNbp2
How it was run: as §1

[53] = target: ScPex13
How it was run: as §1

[54] = target: ScRvs167
How it was run: as §1

[55] = target: ScSho1
How it was run: as §1

[56] = target: ScSla1-D1-D2
How it was run: as §1

[57] = target: ScSla1-D3
How it was run: as §1

[58] = target: SpAbp1-D1
How it was run: as §1

[59] = target: SpBbc1
How it was run: as §1

[60] = target: SpBzz1-D1
How it was run: as §1

[61] = target: SpBzz1-D2
How it was run: as §1

[62] = target: SpCyk3
How it was run: as §1

[63] = target: SpHof1
How it was run: as §1

[64] = target: SpHof1-2
How it was run: as §1

[65] = target: SpHof1-3
How it was run: as §1

[66] = target: SpHse1
How it was run: as §1

[67] = target: SpLsb1
How it was run: as §1

[68] = target: SpLsb4
How it was run: as §1

[69] = target: SpMyo1
How it was run: as §1

[70] = target: SpNbp2
How it was run: as §1

[71] = target: SpPex13
How it was run: as §1

[72] = target: SpRvs167
How it was run: as §1

[73] = target: SpSla1-D1-D2
How it was run: as §1

[74] = target: SpSla1-D3
How it was run: as §1

ANNQGPPNLPARDKS
SPOT peptide array binding signal intensity [1]: 4.5
SPOT peptide array binding signal intensity [2]: 0.25
SPOT peptide array binding signal intensity [3]: 3.5
SPOT peptide array binding signal intensity [4]: 9.5
SPOT peptide array binding signal intensity [5]: 4
SPOT peptide array binding signal intensity [6]: ≤ 0
SPOT peptide array binding signal intensity [7]: ≤ 0
SPOT peptide array binding signal intensity [8]: 1
SPOT peptide array binding signal intensity [9]: ≤ 0
SPOT peptide array binding signal intensity [10]: 144
SPOT peptide array binding signal intensity [11]: 4990
SPOT peptide array binding signal intensity [12]: ≤ 0
SPOT peptide array binding signal intensity [13]: ≤ 0
SPOT peptide array binding signal intensity [14]: 274
SPOT peptide array binding signal intensity [15]: ≤ 0
SPOT peptide array binding signal intensity [16]: ≤ 0
SPOT peptide array binding signal intensity [17]: 0.75
SPOT peptide array binding signal intensity [18]: 8
SPOT peptide array binding signal intensity [19]: 18.5
SPOT peptide array binding signal intensity [20]: 20.5
SPOT peptide array binding signal intensity [21]: ≤ 0
SPOT peptide array binding signal intensity [22]: 6.5
SPOT peptide array binding signal intensity [23]: 4.5
SPOT peptide array binding signal intensity [24]: ≤ 0
SPOT peptide array binding signal intensity [25]: ≤ 0
SPOT peptide array binding signal intensity [26]: ≤ 0
SPOT peptide array binding signal intensity [27]: 38.8
SPOT peptide array binding signal intensity [28]: ≤ 0
SPOT peptide array binding signal intensity [29]: 5930
SPOT peptide array binding signal intensity [30]: 0.5
SPOT peptide array binding signal intensity [31]: ≤ 0
SPOT peptide array binding signal intensity [32]: 2230
SPOT peptide array binding signal intensity [33]: 3
SPOT peptide array binding signal intensity [34]: ≤ 0
SPOT peptide array binding signal intensity [35]: ≤ 0
SPOT peptide array binding signal intensity [36]: ≤ 0
SPOT peptide array binding signal intensity [37]: 7
SPOT peptide array binding signal intensity [38]: 2
SPOT peptide array binding signal intensity [39]: ≤ 0
SPOT peptide array binding signal intensity [40]: 5
SPOT peptide array binding signal intensity [41]: 1
SPOT peptide array binding signal intensity [42]: ≤ 0
SPOT peptide array binding signal intensity [43]: 2
SPOT peptide array binding signal intensity [44]: 2
SPOT peptide array binding signal intensity [45]: 42.5
SPOT peptide array binding signal intensity [46]: 645
SPOT peptide array binding signal intensity [47]: 5
SPOT peptide array binding signal intensity [48]: 7290
SPOT peptide array binding signal intensity [49]: 4380
SPOT peptide array binding signal intensity [50]: ≤ 0
SPOT peptide array binding signal intensity [51]: ≤ 0
SPOT peptide array binding signal intensity [52]: ≤ 0
SPOT peptide array binding signal intensity [53]: 472
SPOT peptide array binding signal intensity [54]: 2820
SPOT peptide array binding signal intensity [55]: ≤ 0
SPOT peptide array binding signal intensity [56]: ≤ 0
SPOT peptide array binding signal intensity [57]: 0.75
SPOT peptide array binding signal intensity [58]: ≤ 0
SPOT peptide array binding signal intensity [59]: ≤ 0
SPOT peptide array binding signal intensity [60]: 6
SPOT peptide array binding signal intensity [61]: ≤ 0
SPOT peptide array binding signal intensity [62]: ≤ 0
SPOT peptide array binding signal intensity [63]: 0.5
SPOT peptide array binding signal intensity [64]: 5.5
SPOT peptide array binding signal intensity [65]: 6.75
SPOT peptide array binding signal intensity [66]: ≤ 0
SPOT peptide array binding signal intensity [67]: 91
SPOT peptide array binding signal intensity [68]: 6520
SPOT peptide array binding signal intensity [69]: ≤ 0
SPOT peptide array binding signal intensity [70]: ≤ 0
SPOT peptide array binding signal intensity [71]: ≤ 0
SPOT peptide array binding signal intensity [72]: 3210
SPOT peptide array binding signal intensity [73]: ≤ 0
SPOT peptide array binding signal intensity [74]: ≤ 0

VDFTLPPPPPPPGLD
SPOT peptide array binding signal intensity [1]: 4
SPOT peptide array binding signal intensity [2]: ≤ 0
SPOT peptide array binding signal intensity [3]: ≤ 0
SPOT peptide array binding signal intensity [4]: ≤ 0
SPOT peptide array binding signal intensity [5]: ≤ 0
SPOT peptide array binding signal intensity [6]: ≤ 0
SPOT peptide array binding signal intensity [7]: ≤ 0
SPOT peptide array binding signal intensity [8]: 27.8
SPOT peptide array binding signal intensity [9]: 32
SPOT peptide array binding signal intensity [10]: 1.5
SPOT peptide array binding signal intensity [11]: ≤ 0
SPOT peptide array binding signal intensity [12]: 1660
SPOT peptide array binding signal intensity [13]: ≤ 0
SPOT peptide array binding signal intensity [14]: 1.67
SPOT peptide array binding signal intensity [15]: ≤ 0
SPOT peptide array binding signal intensity [16]: 2
SPOT peptide array binding signal intensity [17]: 0.5
SPOT peptide array binding signal intensity [18]: ≤ 0
SPOT peptide array binding signal intensity [19]: 9
SPOT peptide array binding signal intensity [20]: ≤ 0
SPOT peptide array binding signal intensity [21]: ≤ 0
SPOT peptide array binding signal intensity [22]: 230
SPOT peptide array binding signal intensity [23]: ≤ 0
SPOT peptide array binding signal intensity [24]: ≤ 0
SPOT peptide array binding signal intensity [25]: ≤ 0
SPOT peptide array binding signal intensity [26]: 0.5
SPOT peptide array binding signal intensity [27]: ≤ 0
SPOT peptide array binding signal intensity [28]: ≤ 0
SPOT peptide array binding signal intensity [29]: ≤ 0
SPOT peptide array binding signal intensity [30]: 29
